Assay outcomes (PubChem BioAssay)
DT40 TDP1 no CPT = qHTS for Inhibitors of human tyrosyl-DNA phosphodiesterase 1 (TDP1): qHTS in cells in absence of CPT. hit rate 15% among 420,000. Potency, µM (top dose mostly 46.2 µM), without a hit: at the highest dose activity change, negative = growth inhibition, hits mostly inhibitors. AID 686978, 2013. DT40 Tdp1-/- hTDP1 cells, no CPT, ATP luminescence, 48 h; also: potency is read from the fitted curve at half-maximal effect; % is scaled to controls: 0 for no effect and ±100 for the full control effect; nearly all actives have a fitted effect of over 55% in size
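Chicken DT40 Tdp1-/- cells stably complemented with human TDP1 were seeded at 400 cells/well with DMSO in place of 20 nM camptothecin. After compound pinning, cells grew at least 48 hr at 37 °C; viability read by CellTiter-Glo luminescence.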
DT40 TDP1 CPT = qHTS for Inhibitors of human tyrosyl-DNA phosphodiesterase 1 (TDP1): qHTS in cells in presence of CPT; Potency, µM (top dose mostly 46.2 µM), for inactives: at the highest dose activity change, negative = growth inhibition, most hits filed as inhibitors; AID 686979, 2013; hit rate 12% among 420,000; chicken DT40 Tdp1-/-;hTDP1 cells + 20 nM CPT, ATP luminescence, 48 h; also: potency is read from the fitted curve at half-maximal effect; % is scaled to controls: 0 for no effect and ±100 for the full control effect; nearly all actives have a fitted effect of over 55% in size
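Chicken DT40 Tdp1-/- cells complemented with human TDP1, 400 cells/well, exposed to compounds plus 20 nM camptothecin for at least 48 h at 37 C; viability read as ATP content by CellTiter-Glo luminescence.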
D3 antag = qHTS of D3 Dopamine Receptor Antagonist: qHTS; D(3) dopamine receptor (Homo sapiens), P35462; D3R cells, DiscoveRx beta-arrestin luminescence, antagonist mode; stronger effect = lower value; max response, negative = inhibition, %; hit rate 2.5% among 360,000; AID 652054, 2013; in the data active = max response below about -50%; inconclusive = no clear call, values can overlap the other calls; also: % is scaled to controls: 0 for no effect and ±100 for the full control effect
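Cells expressing the human receptor were seeded at 1500 cells/well, incubated overnight at 37 degrees C in 5% CO2, then exposed to library compounds with dopamine controls for 90 minutes at 37 degrees C before luminescent detection.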
IL1B secr inh = qHTS for Inhibitors of Inflammasome Signaling: IL-1-beta AlphaLISA Primary Screen; hit rate 4.7% among 360,000; activity change, % at 57.5 µM; THP-1 LPS/ATP IL-1B secretion, AlphaLISA, 16 h; stronger effect = lower value; in the data active = activity change below about -50%; inconclusive = mostly about -30% to -49%; also: % is scaled to controls: 0 for no effect and ±100 for the full control effect
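THP-1 cells pretreated 1 hr with compounds (up to 57.5 uM final), then stimulated with LPS (250 ng/mL final) plus ATP (1.25 mM final); secreted IL-1B measured by AlphaLISA after 16 hr, decreased signal indicating inhibition.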
ClpP mod = qHTS Assay for Activators of ClpP; ATP-dependent Clp protease proteolytic subunit (Bacillus subtilis (strain 168)), P80244; purified B. subtilis ClpP, FRET peptide cleavage, 20 min; Potency, µM (doses to about 57.5 µM), for the others: at the top dose activity change, negative = active; hit rate 1.9% among 340,000; AID 651965, 2013; active = well fitted falling curve with a large enough effect; inconclusive = small, poorly fitted or top-dose-only effect; inactive = no such curve, though single readings can be large or run the other way; also: potency is read from the fitted curve at half-maximal effect; the source files actives as falling curves though it sought activators and does not explain the sign; nearly all actives have a fitted effect of over 65% in size
Target sequence (P80244 whole entry, looked up): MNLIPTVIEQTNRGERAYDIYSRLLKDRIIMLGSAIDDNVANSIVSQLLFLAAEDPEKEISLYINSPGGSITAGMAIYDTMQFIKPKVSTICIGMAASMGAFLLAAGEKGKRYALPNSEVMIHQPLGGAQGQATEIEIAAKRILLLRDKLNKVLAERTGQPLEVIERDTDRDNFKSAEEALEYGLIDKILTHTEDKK
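ClpP 10 microg/mL final, pH 8 Tris/KCl buffer with BSA, glycerol, Tween-20; compound pinned in; FRET-FV substrate; RT 20 min; Ex320/Em430; ΔFRET vs ADEP 5.8 microM, DMSO, no enzyme.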
DRD3 agonist = qHTS of D3 Dopamine Receptor Agonist: qHTS; D3R DiscoveRx beta-arrestin cells, luminescence, 90 min; max activation, %; hit rate 0.58% among 410,000; AID 652048, 2013; in the data active = max activation above about 30%; also: 0% is about no effect
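Cells at 1500/well, incubated overnight, then treated with pinned compounds (dopamine as control) for 90 min at 37 degrees C. DiscoveRx reagent added for 30 - 60 minutes at room temperature; luminescence read.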
Numbers without * were called inactive. Most compounds without a hit are left out; they make up all but 21% or so of the library. Unless noted, calls follow the shape of the dose curve; as a rule, active = well fitted inhibition curve with a large enough effect; inconclusive = small, poorly fitted or top-dose-only effect; inactive = flat fitted curve, though single readings scatter.

Cc1c(NS(=O)(=O)c2cc(C(=O)NCc3ccco3)cc(Cl)c2Cl)c(=O)n(-c2ccccc2)n1C was read as DT40 TDP1 no CPT inconclusive, DT40 TDP1 CPT -19.2%, D3 antag -9.1, IL1B secr inh -7.8 and DRD3 agonist -13.6.
`c1ccc(-c2nnc(SCCC3OCCCO3)o2)cc1` gave DT40 TDP1 no CPT -10.5%, DT40 TDP1 CPT 0.3%, D3 antag 12.7, IL1B secr inh -11.0, ClpP mod 2.3% and DRD3 agonist 102.9*.
For COCC(C)NC(=O)C(C)N1c2cccc3cccc(c23)S1(=O)=O (centres undefined) the results were DT40 TDP1 no CPT inconclusive, DT40 TDP1 CPT -2.1%, D3 antag -1.8, IL1B secr inh 11.2, ClpP mod 0.2% and DRD3 agonist -0.4.
`Cc1cc(NS(=O)(=O)c2ccc(NC(=O)COc3ccc(C#N)cc3)cc2)nc(C)n1` gave DT40 TDP1 no CPT -1.2%, DT40 TDP1 CPT -2.3%, D3 antag -15.1, IL1B secr inh 22.3, ClpP mod inconclusive and DRD3 agonist 2.4.
For O=C(NCc1ccc(F)cc1)c1cc(C2CCCCN2C(=O)c2ccccc2)on1 (centres undefined) the results were DT40 TDP1 no CPT inconclusive, DT40 TDP1 CPT inconclusive, D3 antag 17.1, IL1B secr inh -1.7, ClpP mod 1.0% and DRD3 agonist 4.5.
Nc1c(C(=O)Nc2ccc3c(c2)OCCO3)nnn1Cc1ccc(Br)cc1 was read as DT40 TDP1 no CPT -28.3%, DT40 TDP1 CPT -10.9%, D3 antag 1.3, IL1B secr inh 4.1 and DRD3 agonist -0.6.
Cn1nc(C(F)(F)F)c(C#N)c1N1CCN(c2ccccc2)CC1 was read as DT40 TDP1 no CPT 14.6µM*, DT40 TDP1 CPT inconclusive, D3 antag -26.7, IL1B secr inh -16.9, ClpP mod -5.5% and DRD3 agonist -7.1.
Screening CCOc1ccc(CCN2C(=O)C(=O)N([C@@H](CC(C)C)CN3CCC[C@H]3CN3C(=O)C(=O)NC[C@@H]3CC(C)C)C[C@@H]2CC(C)C)cc1 returned DT40 TDP1 no CPT inconclusive, DT40 TDP1 CPT inconclusive, D3 antag 22.9, IL1B secr inh -28.3, ClpP mod 3.1% and DRD3 agonist 5.4.
Screening CC(=O)c1ccc(NC(=O)CN(c2c(C)cccc2C)S(C)(=O)=O)cc1 returned DT40 TDP1 no CPT -9.9%, DT40 TDP1 CPT -1.2%, D3 antag 26.6, IL1B secr inh -11.0, ClpP mod 0.3% and DRD3 agonist 2.9.
`COc1ccccc1OCCSc1nc2ccccc2n1CC(N)=O` gave DT40 TDP1 no CPT -5.6%, DT40 TDP1 CPT 5.1%, D3 antag -4.9, IL1B secr inh 26.7, ClpP mod -1.0% and DRD3 agonist -9.7.
For N/C(=N\OC(=O)c1ccc2c(c1)OCO2)c1ccncc1 the results were DT40 TDP1 no CPT 4.6%, DT40 TDP1 CPT 2.8%, D3 antag 16.6, IL1B secr inh -53.5*, ClpP mod 0.6% and DRD3 agonist 1.1.
Screening CC(=O)Nc1ccc(NC(=O)c2nc(S(=O)(=O)Cc3ccc(F)cc3)ncc2Cl)cc1 returned DT40 TDP1 no CPT 0.411µM*, DT40 TDP1 CPT 0.731µM*, ClpP mod 0.8% and DRD3 agonist -24.0.
For CCCn1c(CCC(=O)Nc2ccccc2Cc2ccccc2)nc2cc(S(=O)(=O)N3CCOCC3)ccc21 the results were DT40 TDP1 no CPT 23.1µM*, DT40 TDP1 CPT 16.4µM*, D3 antag inconclusive, IL1B secr inh -8.3, ClpP mod -2.8% and DRD3 agonist -8.2.
